# Assay results from ChEMBL document CHEMBL3988442, “University of Dundee, Small-Polar-MMV Screening Library” (2021).
# About 13,000 (27%) of roughly 48,000 compounds showed an effect of 50% or more. This is one part of the list.
# Tested on: Wolbachia pipientis
# Experiment: Anti-Wolbachia Cell-Based Screen
# Format: functional
# Parameters: scale not given: in the data most compounds retested in dose-response had high values
# Settings: 5 µM
row,SMILES,Percent Effect [%]
1,CC(C)NC(=O)[C@@H]1CC[C@@H]2[C@@H](CCN2Cc2ccc3ccccc3n2)O1.O=C(O)C(F)(F)F,-12.2
2,CC(=O)N[C@@H]1CN(Cc2nnc(-c3ccccc3)o2)C[C@H]1C(C)C,0.5134
3,CN(C)CC(c1ccccc1)N(C)C(=O)c1cccc(NCC(=O)O)c1 (centres undefined),104.1
4,N#Cc1ccccc1N1CCCN(C(=O)CCn2cccn2)CC1,-8.555
5,Cn1ccnc1CN1CCOC(C)(C(=O)N2CCOCC2)C1 (centres undefined),108.3
6,CC(C)(C)Nc1c(C2CCN(C(=O)C(C)(C)C)CC2)nc2ccccn12,124.8
7,OCC(O)CSCc1ccc(F)cc1Cl (centres undefined),-2.217
8,CCN(CC(=O)NC(C)C)S(=O)(=O)N1CCCCCC1,9.147
9,Cn1cccc1C(=O)N1CCCC1c1ccc(CN2CCOCC2)cn1 (centres undefined),73.28
10,CCOCc1cccc(NCc2c[nH]nc2-c2cccnc2)c1,-7.599
11,COC(=O)c1cccc(CN(C)C(C)c2ccccn2)c1 (centres undefined),109
12,Cc1c(Br)cccc1C(=O)NC(C)CN1CCCC1=O (centres undefined),-7.738
13,O=C(c1cc2c(s1)CCOC2)N1CCCC1Cn1cccn1 (centres undefined),107.9
14,CN(C)C[C@@H]1OC[C@H]2CN(Cc3ccoc3)CC[C@H]21.O=C(O)C(F)(F)F.O=C(O)C(F)(F)F,10.46
15,Cn1c2ncccc2c(=O)n1CC(=O)Nc1ccc(F)c(F)c1,107.1
16,COCCN1CC2(CCCN(C(=O)CCCc3cccs3)C2)CCC1=O (centres undefined),-3.205
17,O=C(C[S+]([O-])Cc1c(Cl)cccc1Cl)N1CCc2sccc2C1 (centres undefined),-11.53
18,O=c1cc(CN2CCCC2)nc2n1CCCN(Cc1ccco1)C2,15.57
19,CN(C)c1nc2c(c(=O)[nH]1)CCN(C(=O)C1CCCO1)C2 (centres undefined),4.175
20,CCc1ccc(C(=O)NC2CCN(c3ccn(C)n3)C2)o1 (centres undefined),-10.19
21,O=C(NCC1CC1)c1nc(COc2ccc3c(c2)OCO3)no1,5.191
22,CC(C)c1cncnc1-c1cc(F)cc2c1OC(CN)C2 (centres undefined),-15.48
23,Nc1ccnc(N2CCCC(CCc3ccccc3)(C(=O)O)C2)n1 (centres undefined),-8.777
24,O=C(NCc1ccccc1CO)C1COc2ccccc21 (centres undefined),-7.77
25,COCCn1c(=O)n(Cc2cccc(F)c2F)c2cc(C(=O)O)ccc21,-6.581

row,SMILES,Percent Effect [%]
1,Cn1cc(-c2nnn3c2COC(CNCc2nccs2)C3)cn1 (centres undefined),7.882
2,O=C1N(c2ccsc2)CCC12CCCN(c1ncc(F)cn1)C2 (centres undefined),91.96
3,Cc1cc2cc(CNC3CCN(CC(=O)N(C)C)CC3)oc2cc1C,-4.492
4,COCCNC(=O)c1cc(COc2cncc(Cl)c2)on1,6.247
5,CCCS(=O)(=O)c1ncc(CN2CCC(CO)CC2)n1CC1CCCO1 (centres undefined),10.89
6,COc1ccc(F)c(CN2CCCC(O)(CNCc3ccon3)C2=O)c1 (centres undefined),-2.252
7,Cc1ccnc(OCC(=O)N2CCCC2)n1,98.39
8,Cc1nnc(CNC(=O)[C@@H]2C[C@H](NC(=O)C(C)(C)C)CN2C)[nH]1,-6.748
9,O=C(O)C(F)(F)F.O=C([C@H]1CC[C@@H]2[C@@H](CCN2Cc2ccsc2)O1)N1CCOCC1,-4.642
10,O=C(Cc1ccsc1)N1C[C@@H]2OCCN(c3cnccn3)[C@@H]2C1.O=C(O)C(F)(F)F,19.14
11,O=C1CC2(CCN(c3nncs3)C2)CN1c1cccc(F)c1 (centres undefined),96.11
12,c1cnnc(N2CCCC(NCc3ccncc3)C2)c1 (centres undefined),0.6717
13,CN(Cc1cccnc1)C1CC2(CCN(c3ncc(F)cn3)CC2)C1.O=C(O)C(F)(F)F.O=C(O)C(F)(F)F,-6.301
14,Cc1nc(CC(=O)NCCNc2nccc(C(F)(F)F)n2)cs1,-6.146
15,COCC(=O)N1CCC2(CCN(Cc3ccc(C)cc3)CC2)CC1.O=C(O)C(F)(F)F,-3.723
16,Cn1ccc2cc(CC3COCCN(C(=O)c4ccccn4)C3)ccc21 (centres undefined),118.8
17,COc1ccc(CN2CCCCC2Cn2nc(C)nc2C)cc1F (centres undefined),112.6
18,COc1cc(C)ccc1OCc1nc(C(=O)N2CCCNC(=O)C2)co1,5.427
19,CN(CCCc1cnn(C)c1)C(=O)Nc1cccc2[nH]ncc12,-6.714
20,COC(=O)c1ccc(N2CCN(CCC(=O)NC(N)=O)C(C)C2)cc1 (centres undefined),4.115
21,O=C(CN1CCOC(Cn2cccn2)C1)NCCc1ccc(F)cc1 (centres undefined),-2.964
22,CSCCC(NC(=O)c1ccc2ccccc2n1)C(=O)O (centres undefined),-5.769
23,Clc1ccccc1CCn1ccnc1-c1cn(C2CCNCC2)nn1,101.1
24,CCCNC(=O)c1cccc2ncccc12,14.09
